Screens: PubChem, several laboratories
Hits are enriched below; roughly 32% of the tested compounds scored in any of these assays.
PostGolgi yeast: phenotypic screen on post-Golgi transport, primary screen. post-Golgi transport phenotypic cell assay. inhibition, % at 10 µM. 98,000 compounds, 0.9% hits. AID 739, 2007;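 also: yeast cells grown in 1536-well plates; yeast grown about 18 h at 30C before absorbance read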
CYP2C9 inhib: blockers of cytochrome P450 2C9 activity – biochemical, luminescence, ADME assay, primary screen; 96,000 compounds, 20% hits; inhibition, % at 5 µM; CYP2C9 Supersomes, luciferin-H conversion;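 active = blocking of liver enzyme CYP2C9 beyond about 50% at 5 µM, limit read from the data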
PostGolgi ctrl: growth inhibition of yeast control strain, primary screen, counter-screen for post-Golgi transport modulator project; efflux-deficient yeast background strain, growth absorbance A615, 16 h; inhibition, % at 10 µM; 98,000 compounds, 5% hits
CYP2C9 activ: human CYP2C9 activators, primary screen, biochemical, luminescence. Cytochrome P450 2C9 (Homo sapiens), P11712. recombinant CYP2C9, luciferin-H conversion; active compounds read high; factor 1 = untreated enzyme, 0 = blocked. activation factor at 5 µM. 96,000 compounds, 1.4% hits. AID 1024, 2008;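 active = activation factor of 2 or more for CYP2C9 at a 5 µM dose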;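 also: 0 = sulfaphenazole-blocked wells and 1 = vehicle-only wells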
CYP2C19 inhib: blockers of cytochrome P450 2C19 activity – biochemical, luminescence, ADME assay, primary screen. P33261. CYP2C19 Supersomes, luciferin-H EGE luminescence, 30 min. inhibition, % at 5 µM. 96,000 compounds, 21% hits;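 active = CYP2C19 inhibition above a set limit at 5 µM in the primary screen, cut at about 50% in these data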;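 also: plate controls were negative control wells for no effect and 2.5 mM tranylcypromine positive control for full effect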
Target sequence (P33261 whole entry, looked up): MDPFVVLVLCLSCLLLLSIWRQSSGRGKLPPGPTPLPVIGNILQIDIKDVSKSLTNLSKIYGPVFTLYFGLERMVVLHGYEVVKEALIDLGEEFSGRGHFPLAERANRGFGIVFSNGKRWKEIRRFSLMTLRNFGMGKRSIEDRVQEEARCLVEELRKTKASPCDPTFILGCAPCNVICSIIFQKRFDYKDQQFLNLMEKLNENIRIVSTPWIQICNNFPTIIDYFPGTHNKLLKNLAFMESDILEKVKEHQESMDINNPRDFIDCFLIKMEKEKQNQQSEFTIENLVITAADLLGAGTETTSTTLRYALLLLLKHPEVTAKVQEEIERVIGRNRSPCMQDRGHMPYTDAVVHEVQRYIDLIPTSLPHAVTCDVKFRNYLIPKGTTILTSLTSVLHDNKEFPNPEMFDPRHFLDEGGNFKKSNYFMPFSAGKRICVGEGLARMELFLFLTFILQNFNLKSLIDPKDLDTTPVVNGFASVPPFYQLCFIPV
CYP2C19 activ: human CYP2C19 activators, primary screen, biochemical, luminescence | recombinant CYP2C19, luciferin-H EGE luminescence; active compounds read high; 0 = fully inhibited enzyme, 1 = untreated enzyme | Cytochrome P450 2C19 (Homo sapiens), P33261 | activation factor at 5 µM | 96,000 tested, under 10 active;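 active = activation factor of at least 2 at 5 µM in the primary screen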;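 also: 0 = wells with 2.5 mM tranylcypromine and 1 = vehicle-only wells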
An asterisk follows results filed as active; / = no result given. Rule as the data show it, unless noted: active = inhibition above about 30%; inactive = the rest.

SMILES | PostGolgi yeast | CYP2C9 inhib | PostGolgi ctrl | CYP2C9 activ | CYP2C19 inhib | CYP2C19 activ
O=C(NC(=S)Nc1cccc(Cl)c1N1CCCCC1)c1cccs1 | 6 | 59* | 52* | 0.4 | 14 | 0.9
CC(C)c1cc(C(=O)NC2CCCCC2)no1 | 2 | / | 12 | / | / | /
Cc1ccc(S(=O)(=O)/N=C2/C=C(C3C(=O)CC(C)(C)CC3=O)C(=O)c3ccccc32)cc1 | -1 | 62* | 5 | 0.4 | 0 | 1
CCC(=O)Nc1cccc(NC(=O)c2cccc([N+](=O)[O-])c2)c1 | -3 | 7 | 12 | 0.9 | 0 | 1
CC1CCCCN1CCCNC(=O)c1ccc2c(=O)n(CCc3ccccc3)c(=O)[nH]c2c1 (configuration not stated) | -2 | 79* | 2 | 0.2 | 87* | 0.1
Cc1ccc2nc(-c3ccccc3Cl)cc(C(=O)Nc3cc(C)on3)c2c1 | 4 | 99* | -2 | 0 | 82* | 0.2
Cn1c(=O)c2c(ncn2CC(=O)N(Cc2ccccc2)c2ccccn2)n(C)c1=O | 1 | 17 | -6 | 0.8 | 14 | 0.9
O=C(O)CCn1[nH]c(=O)c2ccccc2c1=O | -2 | -2 | 4 | 1 | -2 | 1
COCCCNC(=O)CCc1nc(-c2ccccc2Cl)no1 | 11 | -4 | 2 | 1 | -3 | 1
CCc1cn(S(=O)(=O)c2ccccc2OC)nc1N | 4 | -80 | 9 | 1.8 | 50* | 0.5
CCN(CCNC(=O)C1CCCN(Cc2nc(-c3ccc(OC)cc3)oc2C)C1)c1ccccc1 (configuration not stated) | 6 | 61* | 5 | 0.4 | 55* | 0.4
Cc1ccc(-n2c(Cn3nc(C(F)F)cc3C(F)F)n[nH]c2=S)cc1 | 0 | 8 | 6 | 0.9 | 12 | 0.9
CCCCCC/C(C)=C1/SC(=S)NC1=O | -3 | 47 | 55* | 0.5 | 22 | 0.8
Nc1c(C(=O)OCC2CCCO2)c2nc3ccccc3nc2n1-c1ccc2c(c1)OCCO2 (configuration not stated) | 43* | 59* | 2 | 0.4 | 54* | 0.5
O=C(Nc1cccc(C(F)(F)F)c1)/C(=C/c1ccco1)NC(=O)c1cccs1 | 1 | 13 | 1 | 0.9 | 34 | 0.7
CC1CCc2nn(CC(=O)N3CCN(C(=O)c4ccco4)CC3)cc2C1 (configuration not stated) | 5 | / | 8 | / | / | /
O=C1c2cccnc2C(=O)N1Cc1ccc2c(c1)OCO2 | -8 | -8 | 11 | 1.1 | 8 | 0.9
O=C(Nc1ccc2c(c1)OCCO2)c1ccc(Br)c(S(=O)(=O)N2CCOCC2)c1 | 1 | 53* | 10 | 0.5 | 82* | 0.2
CC(C)CCN(C)C1CCN(C(=O)Nc2c(F)cccc2F)CC1 | -4 | 3 | 10 | 1 | 2 | 1
O=C(NN1C(=O)C2C3C=CC(C4CC34)C2C1=O)c1ccc(Cl)cc1Cl (configuration not stated) | -3 | -14 | -2 | 1.1 | 2 | 1
COc1ccccc1-n1nc(C(=O)O)c2ccccc2c1=O | 4 | -8 | 8 | 1.1 | -3 | 1
CN(Cc1ccco1)C(=O)C(Cc1ccccc1)NS(=O)(=O)c1ccc2c(c1)CCC(=O)N2 (configuration not stated) | 3 | 71* | 12 | 0.3 | 56* | 0.4
CC(NC(=O)Nc1ccc(Cl)cc1)C(c1cccs1)N1CCOCC1 (configuration not stated) | 9 | 49 | -1 | 0.5 | 68* | 0.3
CCNS(=O)(=O)c1ccc(NC(=O)Cn2nc(C(F)(F)F)cc2C)cc1 | 2 | 57* | 4 | 0.4 | -17 | 1.2
O=C(NNc1ncc(C(F)(F)F)cc1Cl)c1c(Cl)cccc1Cl | 2 | -142 | 7 | 2.4* | 33 | 0.7
SMILES | PostGolgi yeast | CYP2C9 inhib | PostGolgi ctrl | CYP2C9 activ | CYP2C19 inhib | CYP2C19 activ
CCCS(=O)(=O)n1nc(-c2ccc(OC)cc2OC)cc1N | 3 | / | 12 | / | / | /
COc1cc2c(cc1NC(=O)c1cncc(Br)c1)oc1ccccc12 | -1 | -15 | 4 | 1.1 | -20 | 1.2
C=CCn1c(SCCC#N)nnc1-c1ccncc1 | 2 | 9 | 8 | 0.9 | 55* | 0.4
O=C(CSc1nnc(CNc2ccc(F)cc2)o1)OC1CCCCC1 | -3 | 5 | 6 | 0.9 | -2 | 1
CCCN1C/C(=C/c2cccc([N+](=O)[O-])c2)C(=O)/C(=C/c2cccc([N+](=O)[O-])c2)C1 | 1 | 44 | 3 | 0.6 | 61* | 0.4
Cc1c(N2C(=O)CS/C2=N\N=C\c2ccc(Br)cc2)c(=O)n(-c2ccccc2)n1C | -2 | -3 | -3 | 1 | 1 | 1
O=C(CN1CCN(c2ccccn2)CC1)Nc1ccc(F)cc1 | 6 | 73* | -5 | 0.3 | 61* | 0.4
Cc1nn(C)c(=O)n1-c1ccc(Oc2ccccc2)cc1 | -3 | 91* | 10 | 0.1 | 22 | 0.8
CCOC(=O)C1CCN(C(=O)/C=C/c2ccc(OC)cc2)CC1 | 0 | 44 | -4 | 0.6 | 87* | 0.1
CN(C)C(/C=C/Nc1ccccc1F)=C(C#N)C#N | -3 | 50 | 8 | 0.5 | 19 | 0.8
Cc1ccc(C(=O)O)cc1S(=O)(=O)N1CCOCC1 | 5 | -16 | 5 | 1.2 | 4 | 1
Cc1cc(C)cc(NC(=O)CSc2nc3c(c(=O)n2C)SC(C)C3)c1 (configuration not stated) | 15 | 18 | -3 | 0.8 | 1 | 1
CC12CC3CC(C)(C1)CC(CN)(C3)C2 | -9 | 14 | -1 | 0.9 | -4 | 1
COc1ccc(N2CCN(CCCNS(=O)(=O)c3ccc4c(c3)oc(=O)n4C)CC2)cc1 | -7 | -2 | 32* | 1 | -7 | 1.1
Cn1ccnc1SCC(=O)Nc1cc(C(F)(F)F)ccc1N1CCOCC1 | -4 | 22 | 6 | 0.8 | 31 | 0.7
CC(NC(=O)c1ccccc1Cl)C(=O)O (configuration not stated) | 21 | 12 | -1 | 0.9 | -8 | 1.1
COc1ccc(N2C(=O)CC(N3CCN(S(=O)(=O)c4c(F)cccc4F)CC3)C2=O)cc1OC (configuration not stated) | 1 | -23 | 6 | 1.2 | -14 | 1.1
Cc1cc(C)c(NC(=O)CSc2nc3c(c(=O)n2C)SC(C)C3)c(C)c1 (configuration not stated) | -2 | 82* | 31* | 0.2 | 32 | 0.7
CCN1CCN(CC(=O)NC2CCCCC2)C(=O)C1=O | 0 | / | 10 | / | / | /
